Structures are written as SMILES. Several values for one entry are separate records, joined by “and”; a condition that tells them apart may be missing. Equal values may be shown once. Inconclusive results are not listed. Activity calls are given as the source filed them. Unless noted, calls follow the shape of the dose curve; as a rule, active = well fitted curve in the direction sought with a large enough effect in the repeat runs; inconclusive = weak or mixed curves; inactive = no such curve, though single readings can be large; an effect the other way counts as inactive or inconclusive.

The nature of assay [1]: qHTS assay to identify small molecule agonists of the androgen receptor (AR) signaling pathway in the presence of an antagonist - cell viability counter screen (AID 1259379). Also: nearly all actives have a fitted effect of over 25% in size. Also: potency is read from the fitted curve at half-maximal effect. In a few lines: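 MDA-kb2 cells (MMTV-luciferase, AR/GR), 3,000/well, 5 h attachment, then 3.0 µM nilutamide (final) and compounds at 15 concentrations. Viability by CellTiter-Fluor fluorescence after 16 h at 37 °C, 0% CO2, in the reporter wells.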
(In general: qHTS replaces the single test concentration by a dilution series.)

Assay [2] is described as follows: qHTS assay to identify small molecule agonists of the estrogen receptor beta (ER-beta) signaling pathway - cell viability counter screen (AID 1259380). Also: nearly all actives have a fitted effect of over 30% in size. Also: potency is read from the fitted curve at half-maximal effect. An outline of the steps:
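ER-beta-UAS-bla HEK293T cells in medium with 2% charcoal-stripped FBS, pre-incubated 6 hr, then treated 16 hr at 37C. Cytotoxicity read in the same wells by CellTiter-Glo luminescence after 30 min at room temperature.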

For assay [3], the target named is Estrogen receptor (Homo sapiens) (UniProt P03372). Briefly: qHTS assay to identify small molecule agonists of the estrogen receptor alpha (ER-alpha) signaling pathway in the presence of an antagonist (AID 1259383; calls by dose curve; also: top concentration of the series differs between compounds; nearly all actives have a fitted effect of over 15% in size). An outline of the steps: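 VM7Luc4E2 cells express endogenous full-length ER-alpha with an ERE-luciferase reporter and were hormone-deprived for 5 days. Compounds at 15 concentrations were added with 10.0nM ICI-182,780 for 22hr at 37C. Luminescence was read with ONE-Glo.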
Estrogen receptor (Homo sapiens), sequence (P03372 whole entry, looked up): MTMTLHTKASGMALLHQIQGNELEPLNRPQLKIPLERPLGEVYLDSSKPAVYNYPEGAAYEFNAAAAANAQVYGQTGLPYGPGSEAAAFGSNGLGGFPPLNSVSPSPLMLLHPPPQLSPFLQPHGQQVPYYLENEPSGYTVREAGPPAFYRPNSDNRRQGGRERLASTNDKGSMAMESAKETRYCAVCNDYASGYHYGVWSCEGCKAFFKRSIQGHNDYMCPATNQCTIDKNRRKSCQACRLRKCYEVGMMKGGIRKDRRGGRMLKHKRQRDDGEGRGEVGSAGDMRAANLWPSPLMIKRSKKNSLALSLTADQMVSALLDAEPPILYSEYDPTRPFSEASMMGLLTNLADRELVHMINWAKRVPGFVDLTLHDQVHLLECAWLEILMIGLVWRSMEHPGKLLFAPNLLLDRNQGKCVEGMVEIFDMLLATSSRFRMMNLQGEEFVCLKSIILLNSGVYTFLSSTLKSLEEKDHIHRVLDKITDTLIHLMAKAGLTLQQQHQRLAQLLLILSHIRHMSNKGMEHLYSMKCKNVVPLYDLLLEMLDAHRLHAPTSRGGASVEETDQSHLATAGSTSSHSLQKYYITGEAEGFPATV

Assay [4] in a line: qHTS assay to identify small molecule agonists or antagonists of the thyroid stimulating hormone receptor (TSHR) signaling pathway - wild type cell line counter screen (AID 1259384; calls by dose curve; also: potency is read from the fitted curve at half-maximal effect). In a few lines: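 Counter screen in untransfected Hek293: compounds (15-point titration, triplicate) plus phosphodiesterase inhibitor Ro20-1724 added after 18 h plating; 30 min RT. Intracellular cAMP via competitive d2/cryptate immunoassay, 1 h incubation.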

Assay [5] has as its target Thyrotropin receptor (Homo sapiens) (UniProt P16473). Briefly: qHTS assay to identify small molecule antagonists of the thyroid stimulating hormone receptor (TSHR) signaling pathway (AID 1259385; calls by dose curve; also: nearly all actives have a fitted effect of over 20% in size; also: potency is read from the fitted curve at half-maximal effect). An outline of the steps: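 Antagonist mode: compound-treated TSHR-expressing HEK293 cells were stimulated with 1.5 ng/mL TSH (final) in presence of Ro20-1724 for 30 min at RT. HTRF cAMP detection after 1 h; each compound tested at 15 concentrations, triplicate.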

A short description of assay [6]: qHTS assay to identify small molecule agonists of the estrogen receptor alpha (ER-alpha) signaling pathway in the presence of an antagonist - cell viability counter screen (AID 1259386).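 Also: series mostly up to about 92 µM; cells exposed to compounds for 22 h at 37 °C before the viability read; nearly all actives have a fitted effect of over 30% in size.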 An outline of the steps: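 Cell viability in VM7Luc4E2 cells (endogenous full-length ER-alpha) measured by CellTiter-Fluor fluorescence in the same wells as the luciferase screen. Cells pre-cultured 5 days in charcoal-stripped serum, then treated 22 h with compounds at 15 concentrations plus 10.0nM ICI-182,780.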

In assay [7] the target is Progesterone receptor (Homo sapiens) (UniProt P06401). Briefly: qHTS assay to identify small molecule agonists of the progesterone receptor (PR) signaling pathway (AID 1346784; calls by dose curve; also: nearly all actives have a fitted effect of over 30% in size). An outline of the steps: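 Beta-lactamase reporter read-out: after 16 hr compound treatment at 37C and a further 2 hr at room temperature with LiveBLAzer B/G FRET substrate, fluorescence was measured in PR-UAS-bla HEK 293T cells grown in 2% charcoal-stripped serum.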
Progesterone receptor (Homo sapiens), sequence (P06401 whole entry, looked up): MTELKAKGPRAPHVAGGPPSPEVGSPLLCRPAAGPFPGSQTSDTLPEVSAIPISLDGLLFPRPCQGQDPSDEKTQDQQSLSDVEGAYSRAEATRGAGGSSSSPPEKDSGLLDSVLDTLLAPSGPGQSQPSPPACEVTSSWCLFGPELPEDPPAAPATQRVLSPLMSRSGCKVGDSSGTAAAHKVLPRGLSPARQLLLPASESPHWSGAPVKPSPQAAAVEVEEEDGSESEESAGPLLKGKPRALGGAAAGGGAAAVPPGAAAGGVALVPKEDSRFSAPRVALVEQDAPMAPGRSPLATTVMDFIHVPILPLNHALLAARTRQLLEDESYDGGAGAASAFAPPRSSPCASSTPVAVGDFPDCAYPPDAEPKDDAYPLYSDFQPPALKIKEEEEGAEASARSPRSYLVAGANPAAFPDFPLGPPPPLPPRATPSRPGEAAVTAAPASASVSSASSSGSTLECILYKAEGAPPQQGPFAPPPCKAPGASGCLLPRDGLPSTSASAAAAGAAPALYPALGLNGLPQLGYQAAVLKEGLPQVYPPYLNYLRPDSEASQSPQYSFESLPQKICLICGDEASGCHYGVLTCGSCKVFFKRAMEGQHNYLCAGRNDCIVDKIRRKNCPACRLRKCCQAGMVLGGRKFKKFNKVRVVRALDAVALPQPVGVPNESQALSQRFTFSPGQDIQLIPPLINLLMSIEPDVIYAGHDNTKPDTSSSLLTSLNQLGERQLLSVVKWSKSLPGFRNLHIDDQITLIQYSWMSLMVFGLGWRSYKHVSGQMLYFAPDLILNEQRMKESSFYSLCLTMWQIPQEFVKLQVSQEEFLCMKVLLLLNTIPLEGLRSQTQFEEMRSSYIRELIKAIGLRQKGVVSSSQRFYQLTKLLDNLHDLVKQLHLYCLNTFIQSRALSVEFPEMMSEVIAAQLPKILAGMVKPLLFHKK

For assay [8] the target is unchanged. Briefly: qHTS assay to identify small molecule antagonists of the progesterone receptor (PR) signaling pathway (AID 1346795; active = well fitted inhibition curve with a large enough effect in the signal ratio in the repeat runs, not every such curve was filed as active; the % refers to the signal ratio; also: potency is read from the fitted curve at half-maximal effect). An outline of the steps: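 Read-out is fluorescence from the LiveBLAzer B/G FRET substrate, cleaved by a UAS-controlled beta-lactamase in PR-UAS-bla HEK293T cells after 16 hr exposure to compound plus 1 nM promegestone (final), followed by 2 hr at room temperature.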

The nature of assay [9]: qHTS assay to identify small molecule antagonists of the progesterone receptor (PR) signaling pathway - cell viability counter screen (AID 1346798). Also: nearly all actives have a fitted effect of over 50% in size. Also: potency is read from the fitted curve at half-maximal effect. An outline of the steps: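 HEK293T PR-UAS-bla, 2% charcoal-stripped FBS; 4 hr pre-plate; cpd + R5020, 16 h 37C; LiveBLAzer read first; then CellTiter-Glo 30 min RT, luminescence.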
Assay [10] is described as follows: qHTS assay to identify small molecule agonists of the progesterone receptor (PR) signaling pathway - cell viability counter screen (AID 1346799; calls by dose curve; also: nearly all actives have a fitted effect of over 45% in size; also: potency is read from the fitted curve at half-maximal effect). In a few lines:
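Luminescence from CellTiter-Glo, added after the beta-lactamase FRET read in the same wells, gave cytotoxicity in PR-UAS-bla HEK293T cells treated with compounds for 16 hr at 37C.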

A short description of assay [11]: qHTS assay to identify small molecule antagonists of the TGF-beta/Smad signaling pathway - cell viability counter screen (AID 1346824). Also: nearly all actives have a fitted effect of over 50% in size. Also: potency is read from the fitted curve at half-maximal effect. In a few lines:
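Cytotoxicity counter-screen run in the same wells as the beta-lactamase Smad reporter read: CellTiter-Glo luminescence after 30 min at room temperature. HEK 293T SBE-bla cells had 5 hr compound exposure at 37 C with TGF-beta1 (0.25 ng/mL stock).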

The nature of assay [12]: qHTS assay to identify small molecule agonists of the TGF-beta/Smad signaling pathway - cell viability counter screen (AID 1346829). Also: nearly all actives have a fitted effect of over 45% in size. Also: potency is read from the fitted curve at half-maximal effect. An outline of the steps:
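SBE-bla HEK 293T cells plated overnight, compound exposure 5 hr at 37 C. Viability read in the same wells by CellTiter-Glo luminescence after 30 min at room temperature, following the beta-lactamase read.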

The nature of assay [13]: qHTS assay to identify small molecule agonists of the TGF-beta/Smad signaling pathway (AID 1346859; active = well fitted activation curve with a large enough effect in the signal ratio in the repeat runs, not every such curve was filed as active; the % refers to the signal ratio; also: series mostly up to about 77 µM). In a few lines:
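SBE-bla HEK 293T, 4,000 cells/well, plated o/n; cpd in DMSO, 5 hr, 37 C/5% CO2; B/G FRET substrate 2 hr RT; ex 405, em 460/530 nm.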

Assay [14] concerns the target Thyrotropin-releasing hormone receptor (Homo sapiens) (UniProt P34981). Briefly: qHTS assay to identify small molecule antagonists of the thyrotropin-releasing hormone receptor (TRHR) signaling pathway (AID 1346877; active = well fitted inhibition curve with a large enough effect in the repeat runs, not every such curve was filed as active; also: series mostly up to about 51 µM). An outline of the steps:
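TRHR-expressing HEK293 cells loaded with calcium dye for 2 h at 37 C; compounds pre-incubated 5 min at room temperature before TRH challenge at 1 nM final. Intracellular calcium fluorescence read kinetically for 3 min; 15 concentrations in triplicate.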

Assay [15] shares this target. The experiment in a line: qHTS assay to identify small molecule agonists of the thyrotropin-releasing hormone receptor (TRHR) signaling pathway (AID 1346891; calls by dose curve; also: series mostly up to about 58 µM). An outline of the steps: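 Intracellular calcium rise, read as fluorescence every second for 3 min, served as the agonist signal in dye-loaded HEK293 cells expressing TRHR; each compound ran at 15 concentrations in triplicate.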

Assay [16] can be described thus: Human pregnane X receptor (PXR) small molecule agonists, qHTS cell viability counter screen (AID 1346977). Also: nearly all actives have a fitted effect of over 50% in size. Also: potency is read from the fitted curve at half-maximal effect. In a few lines:
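PXR-Luc HepG2, 2,000 cells/well, 5% charcoal-stripped FBS; 5hr settle; cpd 24hr, 37C/5% CO2; CellTiter-Fluor at 23hr, read 1hr later (fluorescence).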

Assay [17] is described as follows: Caspase-3/7 induction in HepG2 cells by small molecules, qHTS assay (AID 1346978). Also: nearly all actives have a fitted effect of over 15% in size. In a few lines:
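Caspase-3/7 induction was measured by Caspase-Glo 3/7 luminescence (30 min, room temperature) after a 17 hr compound exposure of wild-type HepG2 cells seeded at 2,000 per well and pre-incubated 5 hr.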

Assay [18] in a line: Caspase-3/7 induction in CHO-K1 cells by small molecules, qHTS cell viability counter screen (AID 1346979). Also: nearly all actives have a fitted effect of over 35% in size. Also: potency is read from the fitted curve at half-maximal effect. In a few lines:
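Cells (CHO-K1, wild type) are plated at 1,500 per well and incubated 5hr. Test compounds in DMSO are then pinned in, followed by 16hr at 37C and 5% CO2. Viability is read by CellTiter-Fluor fluorescence after 1hr.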

The target in assay [19] is Androgen receptor (Homo sapiens) (UniProt P10275). The experiment in a line: qHTS assay to identify small molecule agonists of the androgen receptor (AR) signaling pathway in the presence of an antagonist (AID 1259381; calls by dose curve; also: nearly all actives have a fitted effect of over 15% in size). In a few lines: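 MDA-kb2 cells carrying MMTV-luciferase (AR/GR responsive), 3,000 cells/well, co-treated with 3.0 uM nilutamide final. Compounds at 15 concentrations, 16 hr at 37C without CO2. Luciferase luminescence read after 30 min with ONE-Glo.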
Androgen receptor (Homo sapiens), sequence (P10275 whole entry, looked up): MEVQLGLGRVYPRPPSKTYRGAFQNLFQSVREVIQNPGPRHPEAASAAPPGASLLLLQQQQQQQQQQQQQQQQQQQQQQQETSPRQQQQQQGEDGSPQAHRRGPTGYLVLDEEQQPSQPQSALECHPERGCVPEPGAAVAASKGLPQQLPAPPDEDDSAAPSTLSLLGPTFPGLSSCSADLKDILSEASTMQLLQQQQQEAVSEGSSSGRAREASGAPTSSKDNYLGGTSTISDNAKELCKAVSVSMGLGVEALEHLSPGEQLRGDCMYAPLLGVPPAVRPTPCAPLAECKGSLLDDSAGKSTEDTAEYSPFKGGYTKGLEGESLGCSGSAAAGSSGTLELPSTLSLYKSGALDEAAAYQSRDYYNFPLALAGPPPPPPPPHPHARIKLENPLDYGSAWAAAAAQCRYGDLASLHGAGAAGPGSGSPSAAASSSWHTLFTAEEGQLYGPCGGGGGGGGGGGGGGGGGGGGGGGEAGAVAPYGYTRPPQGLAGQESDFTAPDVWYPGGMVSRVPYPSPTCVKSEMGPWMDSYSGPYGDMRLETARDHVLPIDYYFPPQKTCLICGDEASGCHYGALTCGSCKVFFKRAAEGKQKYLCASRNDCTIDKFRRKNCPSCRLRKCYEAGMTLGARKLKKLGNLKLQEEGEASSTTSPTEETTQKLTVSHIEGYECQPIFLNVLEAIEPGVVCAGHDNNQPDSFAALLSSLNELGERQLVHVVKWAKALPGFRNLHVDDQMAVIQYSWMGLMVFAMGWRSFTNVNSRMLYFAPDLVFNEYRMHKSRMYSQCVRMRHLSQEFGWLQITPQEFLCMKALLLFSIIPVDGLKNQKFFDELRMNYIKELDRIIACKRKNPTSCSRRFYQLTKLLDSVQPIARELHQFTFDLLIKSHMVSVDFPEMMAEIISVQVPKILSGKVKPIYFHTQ

Assay [20] is described as follows: qHTS assay to identify small molecule antagonists of the estrogen receptor beta (ER-beta) signaling pathway - cell viability counter screen (AID 1259382).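 Also: HEK293T cells carrying ER-beta-UAS-bla reporter stimulated with estradiol; series mostly up to about 92 µM; nearly all actives have a fitted effect of over 55% in size.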 An outline of the steps:
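ER-beta-UAS-bla HEK293T cells in 2% charcoal-stripped FBS medium, treated with compound plus 1 nM 17-beta-estradiol for 16 h at 37C. Viability read by CellTiter-Glo luminescence after 30 min at room temperature in the same wells.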

Thyrotropin-releasing hormone receptor (Homo sapiens), sequence (P34981 whole entry, looked up): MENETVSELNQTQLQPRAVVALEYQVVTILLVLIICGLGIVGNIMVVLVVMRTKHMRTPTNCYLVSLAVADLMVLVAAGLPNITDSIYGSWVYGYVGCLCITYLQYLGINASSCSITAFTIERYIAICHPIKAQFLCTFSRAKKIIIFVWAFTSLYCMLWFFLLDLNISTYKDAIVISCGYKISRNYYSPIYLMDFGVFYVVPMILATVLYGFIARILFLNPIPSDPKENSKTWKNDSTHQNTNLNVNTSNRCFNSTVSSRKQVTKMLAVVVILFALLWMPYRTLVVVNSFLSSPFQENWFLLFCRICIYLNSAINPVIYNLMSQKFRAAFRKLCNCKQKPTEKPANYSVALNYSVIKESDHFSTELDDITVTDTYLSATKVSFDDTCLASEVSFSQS
Thyrotropin receptor (Homo sapiens), sequence (P16473 whole entry, looked up): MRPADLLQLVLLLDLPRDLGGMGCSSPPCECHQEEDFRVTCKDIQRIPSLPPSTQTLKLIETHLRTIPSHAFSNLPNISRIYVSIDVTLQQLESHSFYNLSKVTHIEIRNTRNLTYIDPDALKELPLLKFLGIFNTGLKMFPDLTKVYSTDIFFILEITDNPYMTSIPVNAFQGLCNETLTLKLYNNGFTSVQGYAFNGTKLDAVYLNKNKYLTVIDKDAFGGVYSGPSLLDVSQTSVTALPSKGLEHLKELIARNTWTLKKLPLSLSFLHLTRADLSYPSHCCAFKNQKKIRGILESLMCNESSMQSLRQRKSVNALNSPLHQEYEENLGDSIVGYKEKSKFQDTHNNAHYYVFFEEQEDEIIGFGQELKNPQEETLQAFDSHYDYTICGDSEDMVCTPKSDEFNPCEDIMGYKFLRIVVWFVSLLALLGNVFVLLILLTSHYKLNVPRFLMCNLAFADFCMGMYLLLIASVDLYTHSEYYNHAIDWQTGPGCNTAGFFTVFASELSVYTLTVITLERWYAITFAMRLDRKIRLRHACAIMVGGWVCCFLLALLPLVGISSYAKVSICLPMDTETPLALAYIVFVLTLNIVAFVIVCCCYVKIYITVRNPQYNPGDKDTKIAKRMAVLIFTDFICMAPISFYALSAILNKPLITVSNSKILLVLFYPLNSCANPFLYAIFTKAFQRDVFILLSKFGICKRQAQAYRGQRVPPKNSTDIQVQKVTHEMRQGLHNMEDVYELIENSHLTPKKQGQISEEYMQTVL

For the compound `O=C(O)C(Cl)Cl`, the Potency entry in assay [1], in [2], in assay [3], in assay [4], in assay [5] and in assay [6] was “inactive” in each case. Besides, the Potency entry in assay [7], in assay [8], in assay [9], in [10], in assay [11] and in assay [12] was “inactive” each time. Also, the Potency result in assay [13], in [14], in [15], in assay [16], in [17] and in [18] was “inactive” in each case.
Regarding `CCC(=O)C(CC(C)N(C)C)(c1ccccc1)c1ccccc1` (stereo not given), the Potency entry in assay [1], in [20], in [3], in assay [4], in assay [5] and in assay [6] was “inactive” throughout. The Potency result in [7], in [8], in assay [12], in assay [17] and in [18] was “inactive” each time. For the same compound, the Potency in assay [2] is 54.7 µM (active); in assay [9] it was 54.7 µM (active); in assay [10], 43.5 µM (active); in [16], 27.4 µM (active). In addition, the outcome in assay [19] was inactive.
Take `C1CCC(NC2CCCCC2)CC1`: the Potency entry in assay [1], in assay [2], in [20], in assay [3], in assay [4] and in assay [5] was “inactive” in each case. The Potency result in assay [7], in assay [8], in assay [9], in assay [10], in assay [11] and in assay [12] was “inactive” each time. The Potency result in assay [13], in assay [14], in [15], in assay [16], in assay [17] and in assay [18] was “inactive” in each case.
For `CC(Cl)(Cl)C(=O)O`, the Potency entry in assay [1], in assay [2], in [20], in assay [3], in assay [4] and in [5] was “inactive” throughout. Also, the Potency entry in assay [6], in assay [7], in assay [8], in [9], in [10] and in assay [11] was “inactive” in each case. The Potency result in assay [12], in [13], in assay [16], in [17] and in assay [18] was “inactive” in each case.
For `CC(=O)[O][Hg][c]1ccccc1`, the Potency was 4.29 µM (active) and 6.86 µM (active) and 7.5 µM (active) in assay [1]; 1.92 µM (active) and 3.86 µM (active) and 5.31 µM (active) in assay [2]; 2.07 µM (active) and 5.88 µM (active) and 4.92 µM (active) in assay [4]; 60.6 µM (active) and 68.6 µM (active) in assay [5]; 2.15 µM (active) in assay [8]; 4.81 µM (active) and 3.86 µM (active) and 5.31 µM (active) in assay [9]. In addition, the Potency in [10] was 5.4 µM (active) and 5.45 µM (active) and 5.96 µM (active); in assay [11], 7.69 µM (active) and 8.71 µM (active) and 10.7 µM (active); in assay [12], 8.63 µM (active) and 7.76 µM (active) and 9.52 µM (active); in assay [16], 2.24 µM (active) and 3.06 µM (active) and 4.73 µM (active); in [18], 762 nM (active) and 1.09 µM (active) and 1.88 µM (active). In assay [19], the result was inactive. Moreover, the Potency result in assay [3] and in assay [17] was “inactive” each time.
Regarding `CCCCCC[n+]1ccccc1`, the Potency entry in assay [1], in [2], in [20], in assay [7], in assay [8] and in assay [9] was “inactive” in each case. For the same compound, the Potency entry in [10], in assay [11], in assay [12], in assay [13], in [17] and in [18] was “inactive” throughout.
Turning to `OCCOc1ccccc1`, the Potency result in assay [1], in [2], in assay [3], in assay [4], in assay [5] and in [7] was “inactive” each time. The Potency result in assay [8], in assay [9], in assay [10], in assay [11], in assay [12] and in [13] was “inactive” throughout. The Potency result in assay [16], in [17] and in assay [18] was “inactive” each time.

For the origin of these results see PubChem BioAssay (Tox21).
